Test results from ChEMBL document CHEMBL3988442, “University of Dundee, Small-Polar-MMV Screening Library” (2021).

The compounds below were run against AMP-activated protein kinase, AMPK (Homo sapiens) (UniProt P54646+O43741+P54619+Q9UGJ0+Q9Y478+Q13131+Q9UGI9) (assay: AMP-dependent Kinase enzyme assay. An in vitro enzyme assay that detects ADP turnover that is directly proportional to AMPK activity. This uses naive AMPK that is activated during the assay with MK-8722). Conditions: 30 µM.
Assay type: functional
Design: scale not given: direction of the effect not stated beside the values

SMILES | Percent Effect
CCC(NCCn1cc(C)cn1)C(=O)Nc1cc(C)on1 (stereo unspecified) | -6.29%
CC(C)(CN1CCC2(CCOCC2)CC1)N1CCOCC1 | -0.161%
CCOc1cc(NC(=O)N2CCC3(CCOCC3)C2)ccc1C | -0.853%
Cc1cc(F)ccc1N1CCCC(NC(=O)CCc2ccncc2)C1 (stereo unspecified) | 14.9%
CC(C)C(NC(=O)NCc1cccnc1N(C)C)c1cccs1 (stereo unspecified) | 0.836%
O=C(c1cnc2ccccn12)N1CCCC(c2ccn[nH]2)C1 (stereo unspecified) | 7.56%
Cc1ccc(-c2cc(CS(=O)(=O)NC3CCCNC3=O)on2)cc1 (stereo unspecified) | 5.82%
CCOc1cccc(CN(Cc2cnn(C)c2)CC(C)C)c1O | -9.84%
CCCn1ccnc1-c1cccc(NC(=O)[C@H]2CCC(=O)N2)c1 | 11.3%
Cc1cc(NC(=O)N2CCC[C@@H]2CO)nn1-c1ccccc1Cl | 3.2%
Cc1ccccc1-c1noc(-c2ccc(NCC3COCCO3)nc2)n1 (stereo unspecified) | 6.52%
Cc1nc2c(c(NCC(=O)NC(C)C)n1)Cc1ccccc1OC2 | 5.96%
Cc1nnc(N2CCc3cnc(C(C)C)nc3C2)c(C#N)c1C | -15.2%
CN(CCc1ccccn1)C(=O)c1cccs1 | 6.23%
CN(C)C(C(=O)N1CCN(CCn2cccc2)CC1)c1cccc(F)c1 (stereo unspecified) | -11.9%
CN1N=C(C(=O)NCCc2ccc(OC3CCCC3)cc2)CCC1=O | -0.783%
CN(Cc1ccoc1)C(=O)C1CCN(C(=O)C2CCCC2)CC1 | -3.16%
CCCn1ccnc1-c1cccc(NC(=O)C2CCCOC2)c1 (stereo unspecified) | -0.71%
CSC1(CNC(=O)NCc2sccc2C)CCOCC1 | -1.64%
COc1nsc2nc(C3CCCN3c3ncccn3)ccc12 (stereo unspecified) | 13.7%
NC(=O)CN(Cc1ncc(-c2ccc(F)cc2)o1)C1CCCC1 | -3.13%
